Shown are actives, neighbours in structure and some others; about 3.6% of the full set was active somewhere.
MITF act – activators of MITF-driven TRPM1 promoter reporter, primary screen, cell-based, SK-MEL-5, luciferase, single point; SK-MEL-5 TRPM1-promoter luciferase, 24 h; % of positive control, neutral wells = 0; activation, % at 12.5 µM; 300,000 tested, 0.75% active;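 active = mean activation of at least 80% with every replicate also reaching 80%; inconclusive = mean reaches 80% but some replicate falls short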;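 also: 0% = neutral control wells and 100% = parthenolide positive control wells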
APOBEC3A inh – APOBEC3A ssDNA deaminase inhibitors, primary screen, selectivity assay for APOBEC3G inhibitor project, biochemical, FAM/TAMRA oligo cleavage fluorescence. DNA dC->dU-editing enzyme APOBEC-3A (Homo sapiens), P31941. recombinant A3A, FAM/TAMRA ssDNA deamination fluorescence. inhibition, % at 20 µM. 330,000 tested, 0.41% active. AID 493011, 2011;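 active = at least 40% inhibition at 20 µM here, with at most 30% in a related deaminase screen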;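 also: plate controls were A3A with DMSO for no effect and wells lacking A3A enzyme for full effect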
Target sequence (P31941 whole entry, looked up): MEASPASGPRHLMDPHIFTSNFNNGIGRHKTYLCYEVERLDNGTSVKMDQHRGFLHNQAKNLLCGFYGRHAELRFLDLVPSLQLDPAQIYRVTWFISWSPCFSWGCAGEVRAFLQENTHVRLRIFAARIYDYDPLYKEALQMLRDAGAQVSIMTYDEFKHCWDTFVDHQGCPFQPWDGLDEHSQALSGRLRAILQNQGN
PHOSPHO1 block – PubChem AID 1565; Phosphoethanolamine/phosphocholine phosphatase (Homo sapiens), Q8TCT1; recombinant PHOSPHO1, absorbance phosphatase assay; inhibition, % at 13.3 µM; 290,000 tested, 1.1% active; in the data active = inhibition above about 60%
esBAF inh – Bmi1 luciferase reporter increase in mESCs, primary screen, esBAF inhibitor project, mouse ES cells, Bmi1 luciferase knock-in, single point. 24 h; 100% = twice the neutral-well signal. reporter increase, % at 12.5 µM. 350,000 tested, 2% active; in the data active = activation above about 40%; inconclusive = no clear call, values can overlap the other calls;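 also: 0% = median of the plate's neutral control wells and 100% = double that signal; a rise in the Bmi1 reporter signal indicates esBAF inhibition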
APOBEC3G inh – APOBEC3G DNA deaminase inhibitors, primary screen, biochemical, fluorescence, single-stranded DNA substrate, uHTS; inhibition, % at 20 µM; recombinant A3G, ssDNA deamination FAM/TAMRA fluorescence; 330,000 tested, 0.28% active;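 active = inhibition of at least 40% at 20 µM, with no more than 30% in the related APOBEC3A deaminase screen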;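 also: plate controls were DMSO wells with A3G for no effect and wells lacking A3G enzyme for full effect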
Target sequence (Q9HC16 whole entry, looked up): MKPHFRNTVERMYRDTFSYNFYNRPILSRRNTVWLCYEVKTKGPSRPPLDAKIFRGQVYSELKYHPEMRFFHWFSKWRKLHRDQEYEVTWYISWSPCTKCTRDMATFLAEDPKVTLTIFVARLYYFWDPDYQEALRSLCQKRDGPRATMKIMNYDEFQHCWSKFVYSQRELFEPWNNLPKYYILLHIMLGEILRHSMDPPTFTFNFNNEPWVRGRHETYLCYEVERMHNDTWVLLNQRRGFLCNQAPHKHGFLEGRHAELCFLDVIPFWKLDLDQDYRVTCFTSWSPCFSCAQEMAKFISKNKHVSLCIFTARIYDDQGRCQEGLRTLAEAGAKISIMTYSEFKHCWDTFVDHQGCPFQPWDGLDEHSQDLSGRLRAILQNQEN
Wnt act – Wnt/beta-catenin pathway activators, primary screen, cell-based, plate reader, single point. activation, % at 9.35 µM. Wnt/beta-catenin reporter cell assay, activator. 300,000 tested, 1.2% active; in the data active = activation above about 30%, passing the limit was not always enough; inconclusive = no clear call, values can overlap the other calls;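 also: 0% = neutral control wells and 100% = positive control wells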
Numbers without * were called inactive; ? = inconclusive; . = no result given; ! = not active in a repeat.

SMILES | MITF act | APOBEC3A inh | PHOSPHO1 block | esBAF inh | APOBEC3G inh | Wnt act
O=C(CSc1ccc2nnc(-c3cccc(F)c3)n2n1)N1CCCc2ccccc21 | 14 | -8 | -21 | . | -11 | .
CCn1c(N)c(C(=O)N2CCOCC2)sc1=S | -1 | -2 | 69* | 1 | 13 | -1
Cc1cc2ncc(-c3ccc(Cl)cc3)c(N)n2n1 | ? | 0 | 6 | 62* | -7 | 13
CC1=CC(C)C(C(=O)O)C(C(=O)O)C1 (stereo not given) | 9 | 1 | 19 | -3 | -5 | -2
O=C(C[C@@H]1CC[C@H]2[C@@H](COC[C@H](O)CN2Cc2ccc(Cl)cc2)O1)NCc1ccccc1Cl | . | . | . | -1 | . | .
COc1ccccc1C#Cc1ccc2c(c1)O[C@@H](CN(C)C(C)=O)[C@H](C)CN([C@H](C)CO)S2(=O)=O | . | . | . | 0 | . | .
COc1ccc(NC(=O)C2C(=O)N(CCO)C3(C)CC2c2ccccc2O3)cc1 (stereo not given) | 2 | 0 | -19 | 26*! | -3 | 5
COc1ccc(/C(N)=N/OC(=O)c2ccc3c(c2)OCO3)cc1OC | ? | -4 | 23 | 36 | -7 | 16
Cc1cccc(/C(N)=N/OC(=O)c2ccc(F)cc2)c1 | 37 | -5 | -11 | . | -6 | 29
COC(=O)c1ccc(NC(=O)Cc2ccc(F)cc2)cc1 | 30 | 0 | 48 | 33 | -3 | 1
CC1CCN(S(=O)(=O)c2ccc(C(=O)Nc3nnc(-c4ccccn4)o3)cc2)CC1 | 3 | -1 | 71* | . | -2 | 1
Cn1cnnc1SCC(=O)N1CCC(Cc2ccccc2)CC1 | 10 | 21 | 63* | 1 | 3 | .
O=C(Nc1cccnc1)Nc1ccc2c(c1)OCO2 | . | -1 | 3 | 42* | -6 | .
Cc1snc(SCC(=O)c2ccc([N+](=O)[O-])cc2)c1C#N | 15 | -3 | 72* | . | 50* | 2
O=C(Nc1cccc(Cl)c1Cl)c1csc([C@@H]2O[C@H](CO)[C@@H](O)[C@H]2O)n1 | . | . | . | 50* | . | 19
O=C(O)c1cccc2c1-c1ccccc1/C2=N\Nc1ccccc1 | 62 | 2 | 39 | 63* | -1 | 25
C[C@@H]1CN([C@@H](C)CO)C(=O)Cc2cc(NC(=O)C3CC3)ccc2O[C@H]1CN(C)S(C)(=O)=O | . | . | . | 0 | . | .
O=C(Nc1ccncc1)Nc1ccccn1 | 24 | -1 | 16 | -3 | -4 | .
O=C(Nc1ccccc1)N1CCN(c2ccccc2)CC1 | 15 | . | . | 12 | . | 1
CCOC(=O)c1sc2nc3c(cc2c1N)COC(C)(C)C3 | ? | 0 | -7 | . | -4 | 53*
O=C(Oc1ccccc1N1CCOCC1)c1sccc1Br | . | 2 | 51 | 3 | 8 | 45*
O=C(NCc1cc(F)ccc1F)C1CCC(=O)N(C2CCCCCC2)C1 (stereo not given) | 49 | -5 | 38 | 48* | -9 | 11
C[C@H](CO)N1C[C@H](C)[C@@H](CN(C)C(=O)Nc2ccc(F)cc2)Oc2c(NC(=O)C3CCOCC3)cccc2C1=O | . | . | . | 4 | . | .
COc1cc(/C=N/NC(=O)c2cccnc2)ccc1OC(=O)c1cc(OC)c(OC)c(OC)c1 | 7 | -1 | 19 | 5 | -4 | 2
O=C(Nc1cccnc1)NC1CCCCC1 | 13 | 0 | 68* | 6 | -10 | -1
SMILES | MITF act | APOBEC3A inh | PHOSPHO1 block | esBAF inh | APOBEC3G inh | Wnt act
CC(C)N1CC2(CC(c3ccccc3F)=NO2)CN1C(=O)c1ccco1 (stereo not given) | . | . | . | 57* | . | 0
COCC(=O)Nc1ccc2c(c1)C(=O)N(C)C[C@@H](OC)[C@@H](C)CN(C)[C@H](C)CO2 | . | . | . | 0 | . | .
C[C@@H]1CCCCO[C@H](CN(C)Cc2ccc(C(=O)O)cc2)[C@@H](C)CN([C@@H](C)CO)C(=O)c2cc(NC(=O)CCC(F)(F)F)ccc2O1 | . | . | . | -10 | . | .
COc1ccc(NC(=O)N(C)C[C@H]2OCCCC[C@@H](C)Oc3ccc(NS(=O)(=O)c4ccc(Cl)cc4)cc3C(=O)N([C@@H](C)CO)C[C@H]2C)cc1 | . | . | . | 0 | . | .
C[C@H]1CCCCO[C@H](CN(C)C(=O)Nc2cccc3ccccc23)[C@@H](C)CN([C@@H](C)CO)C(=O)c2cc(NS(=O)(=O)c3ccc(Cl)cc3)ccc2O1 | . | . | . | 5 | . | .
COc1ccc(Nc2nc(-c3ccc(OC)cc3)cs2)cc1 | 94* | -1 | -16 | . | -2 | 0
Cc1c(C(=O)NCc2ccccn2)oc2ccc(Br)cc12 | 97* | 0 | . | 54* | -10 | 12
C=CCn1c(O)c(N=Nc2ccccc2O)c2ccccc21 | -5 | 1 | . | -1 | -1 | 3
O=C(Nc1sc2c(c1C(=O)NCCCO)CCCC2)c1ccccc1 | 17 | -1 | 14 | 0 | -10 | 0
COc1cccc(-c2nc(-c3ccc4c(c3)NC(=O)CO4)cs2)c1 | 105* | -5 | 2 | . | -8 | 12
Cc1ccc(S(=O)(=O)N(C)C[C@H]2OCCCC[C@@H](C)Oc3ccc(NS(=O)(=O)c4ccc(Cl)cc4)cc3C(=O)N([C@H](C)CO)C[C@H]2C)cc1 | . | . | . | -4 | . | .
CCOc1cc(/C=N/Nc2nnc(C)n2N)ccc1O | . | -1 | . | -4 | -4 | 3
C[C@H]1CN([C@@H](C)CO)C(=O)Cc2cc(NC(=O)Cc3cn(C)c4ccccc34)ccc2O[C@H]1CN(C)C(=O)NC1CCCCC1 | . | . | . | 3 | . | .
CCOC(=O)Cc1csc(NC(=O)c2sc3nc4ccc(C)cc4cc3c2N)n1 | . | -3 | 32 | 6 | -5 | .
C=CCn1c(-c2cccn(Cc3cccc(Cl)c3)c2=O)n[nH]c1=S | . | -5 | 98* | -5 | 26 | .
COc1ccc(S(=O)(=O)N2CCC(N3CCN(c4ccccc4)CC3)CC2)cc1 | . | -2 | 46 | . | -7 | .
COc1ccc(S(=O)(=O)N2CCN(c3ccccc3)CC2)cc1 | 9 | -2 | 60* | -3 | -7 | -11
O=C(CNC(=O)c1cccs1)c1ccc(Cl)cc1 | 130* | -4 | 40 | 39 | -7 | 5
O=C1OC(c2ccc(Br)cc2)=N/C1=C\N1CCCCC1 | 124* | 0 | 55 | 53* | -1 | 9
c1ccc(-c2ccc3cnccc3n2)cc1 | . | . | . | 52* | . | 8
COCCN(Cc1nc(-c2ccc(-c3ccccc3)cc2)oc1C)C(C)C | 36 | -3 | 36 | 65* | -3 | 16
Cn1cccc1/C=N/NC(=O)c1sc2ccccc2c1Cl | 45 | -6 | 22 | 62* | -5 | 11
COCC(=O)N(C)C[C@H]1Oc2cc(-c3cccnc3)ccc2S(=O)(=O)N([C@@H](C)CO)C[C@@H]1C | . | . | . | -4 | . | .

High-throughput results as filed in PubChem BioAssay.
